# ALOX12 inh: ALOX12 (human) lipoxygenase inhibition; purified 12hLO, xylenol orange hydroperoxide absorbance; 580,000 tested, 1.1% active; Potency, µM (doses to about 108 µM), inactives show top-dose activity change, negative = inhibition, most hits filed as inhibitors; AID 1671190; P18054; note: % is set by controls: 0 for no effect and ±100 for the full control effect
#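 Purified human 12hLO at 150 nM in 25 mM Hepes, 0.01% Triton X-100, pH 7.0, preincubated 15 min at room temperature with compound. Reaction started with 40 uM arachidonic acid, 30 min at room temperature. Hydroperoxide measured by Fe-xylenol orange, 573/405 nm absorbance ratio.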
# Sfp PPTase inh: blocks B. subtilis Sfp PPTase activity | Q9F4F7 | Biochemical Sfp PPTase activity, qHTS | Potency, µM, without a hit: largest response in the series, negative = inhibition, actives largely listed as inhibitors | 310,000 tested, 3.5% active | AID 1490;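 note: the enzyme is Sfp with the accession as filed and its product quenches rhodamine fluorescence; 0% = enzyme reaction without inhibitor and -100% = no enzyme wells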
#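 Sfp 15 nM + cpd, 15 min RT; start w/ rhodamine-CoA 5 uM, BHQ-2-YbbR 12.5 uM (final); 50 mM Hepes pH 7.6, 10 mM MgCl2, 0.01% NP-40, 0.01% BSA; read 525/598 nm at 0 and 30 min.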
# JMJD2A Tudor inh: JMJD2A Tudor domain (human) inhibition; O75164; AlphaScreen JMJD2A-Tudor / H3K4me3 peptide binding; 390,000 tested, 4.4% active; Potency, µM (highest dose often 114 µM), for inactives: top-dose activity change, negative = inhibition, hits mostly inhibitors; note: % is set by controls: 0 for no effect and ±100 for the full control effect; nearly all actives have a fitted effect of over 50% in size
# G9a inh: inhibitors of human histone lysine methyltransferase G9a. Q96KQ7. G9a H3K9 monomethylation, AlphaScreen, 2 h. Potency, µM (highest dose often 102 µM), without a hit: at the highest dose activity, negative = inhibition, usual class: inhibitors. 350,000 tested, 8.8% active. AID 504332; note: % is set by controls: 0 for no effect and ±100 for the full control effect; nearly all actives have a fitted effect of over 75% in size
#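 AlphaScreen detection with an anti-monomethyl H3K9 antibody quantified product after a 2 h room-temperature reaction containing 500 nM biotinylated H3K9 peptide, 20 µM SAM and 20 nM enzyme, which had been preincubated 15 min with compound.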
# HP1b chromo inh: inhibitors of HP1-beta chromodomain binding to methylated histone tails | P83916 | AlphaScreen HP1-beta / biotin-H3K9me3 peptide binding | Potency, µM (top dose mostly 114 µM), without a hit: top-dose activity change, negative = inhibition, usual class: inhibitors | 390,000 tested, 0.56% active; note: nearly all actives have a fitted effect of over 70% in size
#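 HP1-beta protein (50 nM final) preincubated 30 min at room temperature with biotinylated H3(1-18)K9me3 peptide (50 nM) in PBS pH 7.4, 0.01% Tween-20, then compound added for 30 min. AlphaScreen streptavidin donor/nickel chelate acceptor beads (10 ug/mL final), 30 min dark, luminescence read.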
# BAZ2B inh: BAZ2B (human) inhibition; 360,000 tested, 4.4% active; Q9UIF8; AID 504333; Potency, µM (highest dose often 114 µM), for inactives: at the highest dose activity change, negative = inhibition, actives largely listed as inhibitors; AlphaScreen BAZ2B-H3K14Ac peptide displacement; note: % is set by controls: 0 for no effect and ±100 for the full control effect; nearly all actives have a fitted effect of over 60% in size
#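 AlphaScreen displacement: compounds (up to 110uM) incubated 30 min at room temperature with a preformed 50 nM BAZ2B/50 nM biotinylated H3K14Ac peptide complex in PBS pH 7.4 with Tween-20. Donor and acceptor beads at 10 ug/mL final added, 20 min light-protected before reading.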
# * marks the source's active call; other numbers are inactive results; u = inconclusive; x = no result shown; ! = repeats disagree; [ ] = dose if it differs, or a comment. Only some compounds are listed: those with a hit (about 8.7% of all), similar ones and a draw of the others. Calls come from the whole dose curve; as a rule, active = well fitted curve in the direction sought with a large enough effect; inconclusive = small, poorly fitted or top-dose-only effect, or another doubt; inactive = no such curve, though single readings can be large; an effect the other way counts as inactive or inconclusive. Potency is the fitted concentration of half-maximal effect.
SMILES,ALOX12 inh,Sfp PPTase inh,JMJD2A Tudor inh,G9a inh,HP1b chromo inh,BAZ2B inh
O=C1C(Cl)=C(NCC2CCCO2)C(=O)N1C1CCCCC1 (configuration not stated),u,40µM*,0%[57.1 µM],-3%[0.0925 µM],77%,-3%
O=[N+]([O-])c1cc(CN2CCOCC2)c2cccnc2c1O,x,12%,7.9µM*,u,24%,3.2µM*
Cc1ccc(C)c(NC(=S)NNC(=O)c2csc3c2CCCC3)c1,u,11%,-18%,6%[12.7 µM],-16%,4%
Cc1cnc(C2CCC2)n1CC1CCN(C(=O)C2(c3ccccc3)CC2)CC1,68%,x,x,x,x,x
CCN(CC)c1ccc(C(=O)OCC(=O)NC2CCCCC2C)cc1 (configuration not stated),-11%,-14%,50µM*,-11%,1%,7%
CN(C)/C=C1\C(=O)Nc2ccccc21,3%,10%,-8%,u,28%,7%
Cc1ccc(NC(=O)CSc2nc(C)c(C)n2C2CCCC2)cc1S(=O)(=O)N1CCOCC1,5%,x,x,x,x,x
CSc1ccc(C2CC(=O)Nc3nc(N)sc32)cc1 (configuration not stated),25µM*,x,x,x,x,x
CCc1ccc(Nc2n[n+](C)c(-c3ccncc3)s2)cc1,u,79µM*,56µM*,x,-16%,56µM*
Cc1ccc(O)c(C2=NNC(O)(C(F)(F)F)C2)c1 (configuration not stated),13%,23%,-13%,56µM*,23%,11%
COc1cc(C(Nc2ccccn2)c2ccc3ccc(C)nc3c2O)cc(OC)c1O (configuration not stated),x,18µM*,50µM*,u,u,50µM*
CC1CCCC(NC(=O)COC(=O)c2ccc(N(C)C)cc2)C1C (configuration not stated),-13%,-13%,-9%,-24%,29%,-6%
Cc1ccc(CN(CC(=O)NC2CCCC2)C(=O)CSc2nnc(COc3ccccc3)o2)cc1,-19%,-5%,-27%,32µM*,u,47%
Cc1cc(/C=N/NC(=O)C(=O)N2CCCC2)c(C)n1-c1cccc(Br)c1,151%,-19%,u,u,-3%,-10%
Cc1nc2cc(C(=O)O)ccc2s1,0%,10%,-13%,-12%[59 µM],47%,2%
CCC1(CC)NC(=O)N(CC(=O)Nc2cccc3cccnc23)C1=O,15%,x,x,x,x,x
CCN(CC)CCCNC(=O)c1nc(-c2cccc3[nH]ccc23)no1,-12%,x,x,x,x,x
O=C(COc1ccccc1)NC(=S)Nc1cccc2c(O)cccc12,45µM*,x,x,x,x,x
Cn1c(CN2CCOC[C@H]2c2ncc(-c3ccc(Cl)cc3)[nH]2)nc2ccccc21,35µM*,x,x,x,x,x
COc1cccc(-n2nc(C#N)c(Cl)cc2=O)c1,-12%,2%,-27%,50µM*,75%,-23%
CC(C)C(C)NC(=O)Nc1ccc(C(N)=O)c(Cl)c1 (configuration not stated),-4%,x,x,x,x,x
CCN(CC)CCn1c(=S)[nH]c2ccc(Cl)cc2c1=O,4%,-8%,-27%,32µM*,19%,-28%
Cc1cccc(-c2nc(C#N)c(N3CCN(C(=O)c4cccs4)CC3)o2)c1,0%,x,x,x,x,x
O=c1c2ccccc2nc(-c2ccccc2O)n1Cc1ccccc1,x,x,79µM*,x,x,x
CCc1cccc2c(C(=O)O)cc(-c3cccnc3)nc12,-25%,x,x,x,x,x
SMILES,ALOX12 inh,Sfp PPTase inh,JMJD2A Tudor inh,G9a inh,HP1b chromo inh,BAZ2B inh
Cc1ccccc1-n1nnnc1SCC(=O)c1ccc(Br)s1,25µM*,x,x,x,x,x
O=C(N/N=C\c1cccs1)c1cnccn1,-36%,x,x,x,x,x
CCc1noc(-c2ccn3c(CNC(=O)c4cc5ccccc5[nH]4)nnc3c2)n1,0%,x,x,x,x,x
O=S(=O)(c1ccccc1)N1CCN(Cc2c(O)ccc3ccccc23)CC1,7.1µM*,x,-13%,x,22%,x
O=[N+]([O-])c1cccc(/C=N/Nc2nc(NCc3ccccc3)nc(N3CCOCC3)n2)c1O,-10%,-19%,20µM*,u,-7%,-24%
Cc1ccccc1NC(=O)c1nc2ccccc2nc1Cl,-1%,x,x,x,x,x
Nc1ccccc1C(=O)/C=C\c1ccc2c(c1)OCO2,x,7%,x,x,x,x
O=[N+]([O-])c1cc(Cl)ccc1NCCc1ccccn1,-8%,8%,45µM*,u,u,10µM*
C/C(=N\N=C(N)N)c1ccc(Cl)c(Cl)c1,-18%,-1%,-18%,50µM*,-11%,-12%
CC(=O)N(CC(=O)O)c1ccccc1C(=O)O,u,9%,-1%,18µM*,12%,-1%
COc1ccc(N2CC(C(=O)Nc3nnc(SCc4ccccn4)s3)CC2=O)cc1 (configuration not stated),-4%,-14%,-15%,50µM*,22%,-6%
CN1CCN(C2=Nc3ccccc3Sc3ccc(Cl)cc32)CC1,-3%,1%,x,-48%[59 µM],x,x
Cc1ccc(NC(=O)CN(C)C2CCCCC2)cc1Cl,u,-29%,10µM*,x,u,u
CC1(C)CN(C(=O)c2csc(Cc3ccccc3)n2)CC1(C)O (configuration not stated),33%,x,x,x,x,x
CCOc1ccc2c(n1)CCN(C(=O)Cc1ccccc1C)C2,5%,x,x,x,x,x
O=c1c(O)c(-c2ccc(O)c(O)c2)oc2c(OC[C@@H]3O[C@@H](O)[C@@H](O)[C@H](O)[C@H]3O)c(O)cc(O)c12,x,56µM*,x,x,x,x
COC(=O)CCC(NC(=O)OCc1ccccc1)C(=O)NC(CC(C)C)C(=O)OC (configuration not stated),0%,23%,-21%,-12%,13%,4%
CCc1ccc(CNCCNC(=O)c2ccco2)cc1,-20%,x,-24%,x,15%[57 µM],x
COCCN(C(=O)COC(=O)COc1ccc(Cl)c(C)c1)c1c(N)n(Cc2ccccc2)c(=O)[nH]c1=O,27%,4%,-20%,40µM*,17%,-3%
Cc1ccc(CN2CCN(/N=C/c3ccc(N(C)C)cc3)CC2)cc1,-7%,2%,u,x,u,u

# Bioassay records (PubChem BioAssay)
